# Source: PubChem BioAssay AID2685 (National Center for Advancing Translational Sciences (NCATS), 2010)
# Among all 320,000 compounds or so, about 2,100 (0.66%) were called active. Roughly 53% stayed inconclusive and do not appear here. Calls come from the whole dose curve; as a rule, active = well fitted inhibition curve with a large enough effect in the signal ratio, with a control signal flat (not every such curve was filed as active); inconclusive = small, poorly fitted or top-dose-only effect, or effect the other way, or a change in a side signal; inactive = flat fitted curve, though single readings scatter; the % refers to the signal ratio. The sample as a whole holds a higher share of actives than the screen did.
# Test: qHTS Assay for Lipid Storage Modulators in Drosophila S3 Cells;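 for cell number change: cells counted by Cell Tracker Red CMTPX staining in the red channel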; for lipid storage change, negative = inhibition: % is set by controls: 0 for no effect and ±100 for the full control effect
# Details: BODIPY lipid droplet fluorescence, 18-24 h, cells fed with added oleic acid; cell number change: measured here: cell count max response; series mostly up to 46.1 µM
# Procedure, shortened: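 Drosophila S3 cells loaded with oleic acid (400 uM, as added) and compounds at several concentrations; lipid droplets imaged by 488-nm laser-scanning cytometry, 500–530 nm intensity and object ratio to cell channel. Percent activity normalized to 20 uM Triacsin C.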
# Potency is the fitted concentration of half-maximal effect.
Structure (SMILES),Potency,cell number change [%],"lipid storage change, negative = inhibition",outcome
COc1ccc(NC(=O)NC2CCCCCCC2)c(OC)c1,inactive,-0.578,–,–
O=C(CCN1C(=O)/C(=C/c2ccccc2F)SC1=S)Nc1ccccn1,inactive,23.3,–,–
Cc1ccc(C2=NNC(C(O)C(O)C(O)C(O)CO)S2)cc1 (stereo not given),23.1 µM (active),-6.96,–,–
COc1cccc(NC(=O)C2CC(=O)n3cnnc3S2)c1 (stereo not given),inactive,-29,–,–
COc1ccc(C2CC(c3ccccc3)=NN2C(=O)CSc2ncccn2)cc1 (stereo not given),18.4 µM (active),-10.6,–,–
O=C(CCN1C(=O)/C(=C/c2cccs2)SC1=S)Nc1ccc(C(=O)O)c(O)c1,inactive,-26.8,–,–
CC(=O)CSc1ncnc2nc[nH]c12,inactive,–,–,–
Cc1ccccc1-n1c(SCC(=O)N2CCOCC2)nc(O)c(Cc2ccccc2)c1=O,inactive,15.6,–,–
O=C(Nc1ccnn1C1CCN(Cc2ccc(O)c(Cl)c2)CC1)C1CCCC1,inactive,6.1,–,–
COC(=O)COc1coc(CN2CCN(c3cccc(Cl)c3)CC2)cc1=O,inactive,12.5,–,–
Cc1cccc(NC(=O)C2CCCN2C(=O)NC2CCCCC2)c1 (stereo not given),–,-1.91,9.23% [at 9.22 µM] (inactive),–
CCOc1ccc(NC(=O)CSc2nc(=O)n(Cc3cccnc3)c3c2CCC3)cc1,–,–,–,inactive [at 0.0737 µM]
CC1CC(Nc2ccccc2)=CC(=O)O1 (stereo not given),inactive,–,–,–
O=C(CNc1cccc(S(=O)(=O)N2CCCC2)c1)Nc1cccc(Br)c1,inactive,14.3,–,–
COC(=O)[C@@H](NC(=O)Nc1ccc(OC)cc1)C(C)C,inactive,-11.6,–,–
O=C(CN1C(=O)C2CC=CCC2C1=O)NC1=NCCS1 (stereo not given),inactive,4.96,–,–
CC1=NN(C(N)=S)C(=O)C1N=Nc1ccc(S(N)(=O)=O)cc1 (stereo not given),inactive,3.52,–,–
COc1ccc(S(=O)(=O)N(C)c2ccc(C(=O)N3CCOCC3)cc2)cc1OC,inactive,–,–,–
O=C(NC(Cc1ccccc1)C(=O)O)C1CCCCC1 (stereo not given),inactive,-3.98,–,–
COc1ccc(NCc2nnc(SCC(=O)NCc3ccco3)n2-c2ccccc2OC)cc1,inactive,13.6,–,–
CCc1ccc(CNC(=O)C2Cc3cc(S(=O)(=O)N4CCCC4)ccc3N2C(C)=O)cc1 (stereo not given),11.6 µM (active),-14.2,–,–
CSc1nsc(SCC(=O)Nc2ccc(C(N)=O)cc2)n1,6.51 µM (active),8.7,–,–

Structure (SMILES),Potency,cell number change [%],"lipid storage change, negative = inhibition",outcome
CSc1cccc(NC(=O)CCCn2c(=O)c3cccn3c3cccnc32)c1,18.4 µM (active),-18.8,–,–
Cc1ccc2c(CN3CC(C)CC(C)C3)cc(=O)oc2c1 (stereo not given),1.16 µM (active),4.5,–,–
COc1ccc(CCCC(=O)NC2CCCCC2)cc1,inactive,0.276,–,–
CCc1ccc(-c2cc(C)no2)cc1S(=O)(=O)Nc1ccccn1,inactive,-19.5,–,–
COc1ccc(CN2C(=O)c3cccnc3C2=O)cc1S(=O)(=O)N1CCCCC1,1.64 µM (active),-13.9,–,–
Cc1ccc(NC(=O)COc2coc(CN3CCc4ccccc4C3)cc2=O)c(C)c1,–,–,–,inactive [at 0.0737 µM]
CCc1ccccc1N1CCN(S(=O)(=O)c2cc(OC)ccc2OC)CC1,inactive,–,–,–
CC(NC(=O)c1ccccc1F)c1nnc(SCC(=O)NC2=NCCS2)n1C (stereo not given),inactive,-19.7,–,–
COc1c(Br)cc(Br)cc1C(=O)O,20.6 µM (active),-14.5,–,–
Cc1ccc2nc(/C(C#N)=C/c3cn[nH]c3-c3ccc(F)cc3)[nH]c2c1,inactive,-24.5,–,–
COc1ccc(CCNC(=O)CC2Nc3cc(C)c(C)cc3NC2=O)cc1OC (stereo not given),inactive,21.5,–,–
COc1ccc2oc(CS(=O)c3ccccc3)c(C(=O)O)c2c1 (stereo not given),inactive,13.2,–,–
COC(=O)c1c(N)sc(C(=O)N2CCOCC2)c1C,inactive,8.28,–,–
CC(=O)Nc1ccc(S(=O)(=O)n2cnc3ccccc32)cc1,inactive,13.3,–,–
Cc1ccc(NC(=O)c2ccccc2NS(=O)(=O)c2ccc(Cl)s2)cc1S(=O)(=O)N1CCOCC1,inactive,11.6,–,–
COc1ccc(C(=O)NNC(=O)c2cc3cc(OC)ccc3oc2=O)cc1,inactive,12.8,–,–
O=C(CNC(=O)COc1ccccc1)NCc1ccccc1F,inactive,0.16,–,–
CCOC(=O)CSc1ncnc2c1cnn2-c1ccc(Cl)cc1,0.184 µM (active),4.64,–,–
Cc1cc(C)c(OCC(=O)Nc2ccc3c(c2)OCO3)cc1C,inactive,–,–,–
CCC(C)NCCCOc1cc(Cl)ccc1Cl (stereo not given),inactive,12.7,–,–
CCOC(=O)C1=C(COC(=O)Cc2ccc(Cl)cc2)NC(=O)NC1C (stereo not given),inactive,5.22,–,–
COc1ccc(OC)c(NC2c3ncccc3C(=O)N2Cc2ccco2)c1 (stereo not given),inactive,–,–,–

Structure (SMILES),Potency,cell number change [%],"lipid storage change, negative = inhibition",outcome
CNC(=O)c1ccc(NC(=O)Cc2ccc(S(=O)(=O)N3CCOCC3)s2)cc1,inactive,–,–,–
CS(=O)(=O)Nc1ccc(C(=O)NC2CCCC2)cc1,2.91 µM (active),-0.712,–,–
COc1ccc(CCN(C)C(=O)c2cc(=O)c3ccccc3o2)cc1OC,0.731 µM (active),-2.86,–,–
CCCCn1c(-c2ccc(OC)cc2)nc2c(=O)n(C)c(=O)[nH]c21,inactive,12.4,–,–
O=C(NCc1cccs1)NC1CCCCC1,inactive,3.84,–,–
CCCN1CCN(C(=O)c2nn(-c3ccc(OC)cc3)c(=O)c3c2c2ccccc2n3C)CC1,inactive,-5.33,–,–
Cc1nn(CC(=O)NCCc2ccc(Cl)cc2)c(=O)c2cccn12,inactive,14.2,–,–
COc1cc(C(=O)NC2CC(C)(C)Cc3c2cnn3-c2ccccc2)cc(OC)c1OC (stereo not given),inactive,9.79,–,–
O=C(/C=C/c1ccc2c(c1)OCO2)Nc1nncs1,inactive,12.8,–,–
CCCn1c(=O)c2sccc2n2c(CCCC(=O)NC3CCN(Cc4ccccc4)CC3)nnc12,inactive,6.65,–,–
Cc1cc(=O)oc2cc(Oc3ccc([N+](=O)[O-])cc3[N+](=O)[O-])ccc12,20.6 µM (active),-13.4,–,–
CCN(/C=N/S(=O)(=O)c1ccc(Cl)cc1)CC,inactive,6.24,–,–
O=C(c1ccccc1)N1CCN(CC(O)COc2ccc(Br)cc2)CC1 (stereo not given),inactive,–,–,–
CCCn1c(SCC(=O)NC2CC2)nnc1-c1cccs1,inactive,9.09,–,–
Cc1cc(Cl)c(Cl)cc1S(=O)(=O)NCCCn1ccnc1,6.51 µM (active),-5.8,–,–
O=C(NC(Cc1ccccc1)C(=O)O)c1ccccc1 (stereo not given),inactive,-3.84,–,–
O=C(O)CN(c1ccccc1)C1SC(=O)NC1=O (stereo not given),7.31 µM (active),-8.43,–,–
CC(=O)N1N=C(c2ccncc2)OC12CCCC2,16.4 µM (active),-12.2,–,–
CCCC(=O)Nc1nc(C(=O)OCC)cs1,inactive,-4.4,–,–
CC(NC(=O)CCl)c1ccc(Cl)c(Cl)c1 (stereo not given),23.1 µM (active),-24.5,–,–
COC(=O)C(NC(=O)c1ccc(F)cc1)(Nc1ncc(S(=O)(=O)c2ccc([N+](=O)[O-])cc2)s1)C(F)(F)F (stereo not given),inactive,0.5,–,–
